The values that follow come from PubChem BioAssay.

The target in one test is Albumin (Bos taurus) (UniProt P02769). The test is described as follows: compounds binding labelled BSA control protein – biochemical, small-molecule microarray, Alexa647 label, 635/667 nm fluorescence, artefact control for SMM control protein annotation, profiling panel (AID 1118).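 Also: score merges 667 nm emission intensity and signal-to-noise per printed compound spot.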 As to conditions: BSA-A647 binding, fluorescence 635 nm, higher = more signal.
Sequence of Albumin (Bos taurus) (P02769 whole entry, looked up): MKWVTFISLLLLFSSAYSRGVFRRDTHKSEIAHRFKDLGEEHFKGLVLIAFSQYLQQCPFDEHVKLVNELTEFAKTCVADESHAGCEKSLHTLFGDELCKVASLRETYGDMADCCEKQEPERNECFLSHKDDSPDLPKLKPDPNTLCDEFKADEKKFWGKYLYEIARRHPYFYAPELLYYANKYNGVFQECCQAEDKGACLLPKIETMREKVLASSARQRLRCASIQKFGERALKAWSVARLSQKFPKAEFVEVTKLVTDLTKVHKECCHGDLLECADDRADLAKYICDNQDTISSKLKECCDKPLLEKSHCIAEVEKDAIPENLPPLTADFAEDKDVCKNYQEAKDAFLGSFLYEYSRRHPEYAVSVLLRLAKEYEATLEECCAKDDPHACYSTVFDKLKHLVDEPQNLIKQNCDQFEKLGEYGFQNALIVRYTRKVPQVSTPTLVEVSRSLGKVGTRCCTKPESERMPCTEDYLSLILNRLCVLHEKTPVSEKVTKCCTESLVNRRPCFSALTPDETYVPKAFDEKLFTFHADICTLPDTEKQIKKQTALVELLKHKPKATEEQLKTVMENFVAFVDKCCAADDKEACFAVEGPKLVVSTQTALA
Test [1] in a line: probe aXIP binding to arrayed compounds – biochemical, NeuroSMM set, 635/667 nm fluorescence, primary screen (AID 1119).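 Also: probe is the protein aXip251-270 applied at 1 µg/mL to compound-printed slides; binding of probe to printed compounds measured as 667 nm fluorescence plus signal to noise.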 As to conditions: small-molecule microarray, higher = more signal, called active from +8 up or from −8 down.
Test [2] in a line: probe aNOTCH3 binding on compound microarray – biochemical, small-molecule microarray, 635/667 nm fluorescence, primary screen (AID 1120).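 Also: probe is a biotin-tagged antibody raised against NOTCH3 rather than NOTCH3 protein; score merges spot fluorescence near 667 nm with spot signal to noise.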 As to conditions: higher = more signal.
Test [3] in a line: probe aNOTCH2 binding on compound microarray – biochemical, small-molecule microarray, 635/667 nm fluorescence, primary screen (AID 1121).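 Also: score merges feature fluorescence read at 667 nm with its signal to noise.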 As to conditions: higher = more signal.
Test [4] addresses Carbonic anhydrase 2 (Homo sapiens) (UniProt P00918). The test is described as follows: compounds binding carbonic anhydrase 2 – biochemical, small-molecule microarray, Alexa647-labelled CAII, profiling panel (AID 1122). As to conditions: CAII-A647 binding fluorescence, higher = more signal.
Test [5] is described as follows: COS7 lysate on small-molecule microarray, probe aHis, 635 nm (AID 1123).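 Also: z-score combines 667nm fluorescence intensity with signal-to-noise per printed compound spot.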 The note with it: COS7 cell lysate, fluorescence, higher = more signal.
The nature of test [6]: probe aLAP1 signal on lysate-treated microarray – cell lysate, small-molecule microarray, COS7 lysate, primary screen (AID 1124).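 Also: lysate comes from COS7 cells expressing LAP1 and is applied at 0.3 µg/mL; score merges spot fluorescence near 667 nm with signal-to-noise over triplicate slides.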 The note with it: probe aLAP1, fluorescence, higher = more signal.
The subject of the next test is Sam68 (KHDRBS1). As to the kind of experiment: compounds binding KHDRBS1 protein – biochemical, small-molecule microarray, 635 nm fluorescence, primary screen (AID 1125).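 Also: score merges 667 nm channel intensity with signal to noise over triplicate slides.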 The note with it: higher = more signal.
In test [7] the test system is Chordin-like protein 2 (CHRDL2). As to the kind of experiment: compounds binding chordin-like 2 – biochemical, small-molecule microarray, 635 nm fluorescence, primary screen (AID 1126).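 Also: printed compound slides probed with Chrdl2 protein at 4 µg/mL for 1 h at 4 C; score merges 667 nm emission intensity with signal to noise over three replicate slides.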 As to conditions: fluorescence 635 nm, higher = more signal.
The target in test [8] is Concanavalin-A (Canavalia ensiformis) (UniProt P02866). As to the kind of experiment: compounds binding concanavalin A lectin – biochemical, small-molecule microarray, Alexa647 label, 635 nm, artefact control for SMM control protein annotation, primary screen (AID 1127).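 Also: z combines 667 nm emission intensity with signal-to-noise across three replicate slides.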 As to conditions: ConA-A647 binding fluorescence, higher = more signal.
Sequence of Concanavalin-A (Canavalia ensiformis) (P02866 whole entry, looked up): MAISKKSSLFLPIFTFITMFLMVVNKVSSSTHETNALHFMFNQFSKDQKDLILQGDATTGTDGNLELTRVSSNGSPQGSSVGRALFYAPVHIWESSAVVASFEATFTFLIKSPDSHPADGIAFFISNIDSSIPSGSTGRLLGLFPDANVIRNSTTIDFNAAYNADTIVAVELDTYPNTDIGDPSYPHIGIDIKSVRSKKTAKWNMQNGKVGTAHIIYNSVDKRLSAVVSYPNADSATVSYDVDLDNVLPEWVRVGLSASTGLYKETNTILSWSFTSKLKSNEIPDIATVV
The nature of test [9]: compounds binding Alexa647 anti-His antibody – biochemical, small-molecule microarray, 635 nm fluorescence, artefact control for SMM control protein annotation, primary screen (AID 1128).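 Also: score merges feature fluorescence with signal-to-noise for each printed compound spot.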 As to conditions: higher = more signal.
Test [10] has as its system Human papillomavirus type 1a E7 protein (residues 1-88). As to the kind of experiment: HPV1a E7 small-molecule binders, primary screen, biochemical, small-molecule microarray, residues 1-88, 635 nm (AID 1129). The note with it: small-molecule microarray binding, fluorescence 635 nm; higher = more signal.
Test [11] deals with Focal adhesion kinase 1 (Homo sapiens) (UniProt Q05397). As to the kind of experiment: PTK2 protein binding on printed compound slides – biochemical, small-molecule microarray, 635/667 nm fluorescence, BSA, DTT, primary screen (AID 1130).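 Also: composite of spot emission at 667 nm and signal to noise over triplicate slides.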 As to conditions: 635 nm fluorescence, higher = more signal.
Sequence of Focal adhesion kinase 1 (Homo sapiens) (Q05397 whole entry, looked up): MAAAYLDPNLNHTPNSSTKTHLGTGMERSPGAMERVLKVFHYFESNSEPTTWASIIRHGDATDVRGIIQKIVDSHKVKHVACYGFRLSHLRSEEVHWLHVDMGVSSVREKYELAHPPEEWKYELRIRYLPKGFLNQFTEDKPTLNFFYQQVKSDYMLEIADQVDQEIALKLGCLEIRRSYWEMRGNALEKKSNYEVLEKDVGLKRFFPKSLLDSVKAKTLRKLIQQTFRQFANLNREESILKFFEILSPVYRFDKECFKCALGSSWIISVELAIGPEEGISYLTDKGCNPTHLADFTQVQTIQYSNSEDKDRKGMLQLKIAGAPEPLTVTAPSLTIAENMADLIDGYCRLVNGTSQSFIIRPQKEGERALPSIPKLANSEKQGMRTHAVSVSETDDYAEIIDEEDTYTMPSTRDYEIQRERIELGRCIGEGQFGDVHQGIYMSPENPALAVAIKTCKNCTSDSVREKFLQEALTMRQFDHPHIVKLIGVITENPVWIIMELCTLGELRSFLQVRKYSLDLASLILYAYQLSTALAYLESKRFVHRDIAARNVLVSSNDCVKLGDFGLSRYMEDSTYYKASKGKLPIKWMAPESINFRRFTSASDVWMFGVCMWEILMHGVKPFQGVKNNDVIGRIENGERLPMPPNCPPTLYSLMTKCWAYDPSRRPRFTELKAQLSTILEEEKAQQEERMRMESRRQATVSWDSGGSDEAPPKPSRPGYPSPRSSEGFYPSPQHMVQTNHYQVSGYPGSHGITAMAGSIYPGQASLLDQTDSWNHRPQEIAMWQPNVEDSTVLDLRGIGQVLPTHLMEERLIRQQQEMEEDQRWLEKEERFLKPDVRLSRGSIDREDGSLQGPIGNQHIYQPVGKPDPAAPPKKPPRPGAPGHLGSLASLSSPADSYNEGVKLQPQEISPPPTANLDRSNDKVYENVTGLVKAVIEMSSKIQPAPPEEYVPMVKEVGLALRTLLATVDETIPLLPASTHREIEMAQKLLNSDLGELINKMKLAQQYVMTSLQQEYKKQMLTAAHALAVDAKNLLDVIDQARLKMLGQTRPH
In test [12] the test system is Fibrinogen (Alexa647-labelled). As to the kind of experiment: Alexa647-fibrinogen binding to printed small molecules – biochemical, small-molecule microarray, 635/667 nm fluorescence, artefact control for SMM control-protein annotation, profiling panel (AID 1131).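 Also: z-score merges 667 nm fluorescence with per-spot signal-to-noise over triplicate slides.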 As to conditions: fibrinogen-A647 binding fluorescence, higher = more signal.
In test [13] the target is Follistatin (Homo sapiens) (UniProt P19883). The test is described as follows: FST protein binding to printed compounds – biochemical, small-molecule microarray, 635/667 nm fluorescence, primary screen (AID 1132). The note with it: 635 nm fluorescence, higher = more signal.
Sequence of Follistatin (Homo sapiens) (P19883 whole entry, looked up): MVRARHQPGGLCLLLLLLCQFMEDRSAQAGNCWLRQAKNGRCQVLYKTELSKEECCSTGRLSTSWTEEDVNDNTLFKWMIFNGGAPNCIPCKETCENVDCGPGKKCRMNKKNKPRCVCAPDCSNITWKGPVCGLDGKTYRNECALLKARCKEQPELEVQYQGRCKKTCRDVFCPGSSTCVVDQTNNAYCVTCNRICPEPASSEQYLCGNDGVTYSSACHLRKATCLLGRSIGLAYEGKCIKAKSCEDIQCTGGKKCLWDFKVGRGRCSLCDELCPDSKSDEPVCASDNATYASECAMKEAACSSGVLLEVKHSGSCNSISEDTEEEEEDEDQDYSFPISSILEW
The target of test [14] is Fibroblast growth factor 2 (Homo sapiens) (UniProt P09038). As to the kind of experiment: basic fibroblast growth factor binding to printed compounds – biochemical, small-molecule microarray, 635/667 nm fluorescence, primary screen (AID 1133). The note with it: FGF2, fluorescence 635/667, higher = more signal.
Sequence of Fibroblast growth factor 2 (Homo sapiens) (P09038 whole entry, looked up): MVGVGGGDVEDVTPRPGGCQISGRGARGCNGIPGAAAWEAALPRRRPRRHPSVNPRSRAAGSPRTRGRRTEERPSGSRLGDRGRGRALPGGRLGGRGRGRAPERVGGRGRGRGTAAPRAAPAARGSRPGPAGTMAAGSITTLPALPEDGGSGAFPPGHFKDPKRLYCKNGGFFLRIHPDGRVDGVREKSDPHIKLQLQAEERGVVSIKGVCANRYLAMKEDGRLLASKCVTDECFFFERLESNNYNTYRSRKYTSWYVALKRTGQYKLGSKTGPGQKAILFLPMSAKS
Test [15] in a line: JC-1 mitochondrial potential readout, lung cancer cells – cell-based, A549, JC-1 fluorescence, basal, 24 h, 100 nL, profiling panel (AID 1138).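 Also: A549 lung adenocarcinoma cells under basal conditions with no added stimulus; test concentration not given here.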 The note with it: higher = more signal.
A further test deals with Lefty1. As to the kind of experiment: Lefty1 protein binding to printed compounds – biochemical, small-molecule microarray, 635/667 nm fluorescence, primary screen (AID 1139). The note with it: fluorescence 635/667, higher = more signal.
In test [16] the test system is wheat germ agglutinin (Triticum aestivum), Alexa647-labelled. The test is described as follows: Alexa647-WGA lectin binding to printed small molecules – biochemical, small-molecule microarray, 635/667 nm fluorescence, artefact control for SMM control-protein annotation, profiling panel (AID 1140).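 Also: score merges 667 nm feature emission with signal to noise over triplicate slides.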 The note with it: WGA-A647 binding, 635 nm fluorescence, higher = more signal.

Test [17] has as its target Luciferin 4-monooxygenase (Photinus pyralis) (UniProt P08659). The test is described as follows: inhibition of purified Photinus pyralis luciferase – biochemical, luminescence, purified enzyme, 2006 set, primary screen (AID 1141).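 Also: cell-free assay with purified firefly luciferase at 100 ng per well in PBS; test concentration not given here.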 As to conditions: purified firefly luciferase, SteadyGlo luminescence, 30 min; higher = more signal, called active from +8 up or from −8 down.

Active and inactive are the calls of the source.

Sequence of Luciferin 4-monooxygenase (Photinus pyralis) (P08659 whole entry, looked up): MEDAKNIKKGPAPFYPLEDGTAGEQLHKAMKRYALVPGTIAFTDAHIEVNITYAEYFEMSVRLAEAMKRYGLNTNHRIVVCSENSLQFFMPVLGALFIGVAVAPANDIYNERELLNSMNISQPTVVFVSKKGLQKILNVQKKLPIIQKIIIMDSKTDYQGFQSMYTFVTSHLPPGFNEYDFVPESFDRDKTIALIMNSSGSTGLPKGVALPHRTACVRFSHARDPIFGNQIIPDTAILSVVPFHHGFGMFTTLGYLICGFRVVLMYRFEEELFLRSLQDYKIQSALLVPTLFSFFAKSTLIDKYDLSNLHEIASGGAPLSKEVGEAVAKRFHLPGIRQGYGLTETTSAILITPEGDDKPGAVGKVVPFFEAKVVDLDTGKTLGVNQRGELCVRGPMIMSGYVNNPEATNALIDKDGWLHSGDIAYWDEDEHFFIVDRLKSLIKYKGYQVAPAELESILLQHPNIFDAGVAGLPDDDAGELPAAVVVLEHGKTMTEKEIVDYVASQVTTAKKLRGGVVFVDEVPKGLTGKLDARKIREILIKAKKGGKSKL

Consider `COCCCNC(=O)[C@@H]1c2ccccc2C(=O)N(CC23CC4CC(CC(C4)C2)C3)[C@H]1c1ccc(CO)cc1`, for which the composite z-score was -0.507 in the test with Albumin (Bos taurus); 0.28 in [2]; -0.0232 in [3]; 0.449 in test [4]; 1.34 in [5]; 0.334 in [6]. The composite z-score with Sam68 (KHDRBS1) is 1.27; in [7] it was -0.0949; in test [8], -0.171; in [9], -0.348; in test [10] it was 0.816; in test [11], 0.412. The composite z-score is -0.434 in test [12]; 1.39 in [13]; 0.875 in test [14]; 0.19 with Lefty1; 0.728 in [16]. The composite Z-score in test [1] was 0.309 (inactive). Moreover, the z-score in [15] is -0.648; in test [17], 0.438 (inactive).
Take `COc1ccc([Si](C)(C)[C@@H]2[C@@H](CCO)O[C@]3(C(=O)N(Cc4ccc(NC(=O)[C@H](C)O)cc4)c4ccccc43)[C@H]2C)cc1`: the composite z-score with Albumin (Bos taurus) is 0.762; in test [2], -0.0288; in test [3], -0.127; in test [4] it was 0.348; in test [5], 1.42; in test [6] it was -0.0561. For the same compound, the composite z-score in the test with Sam68 (KHDRBS1) is 1.32; in test [7], -0.0817; in [8] it was 1.08; in [9] it was 1.79; in test [10] it was 1.06; in test [11], 0.293. Besides, the composite z-score was 0.94 in test [12]; 0.403 in [13]; 0.137 in test [14]; 0.215 in the test with Lefty1; 0.852 in test [16]. The composite Z-score in [1] is 0.423 (inactive). Also, the results for the z-score in test [15] and in [17] were -1.61 and -0.546 (inactive), respectively.
As to `CO[C@@H]1COC(=O)[C@H](COCc2ccccc2)NC(=O)CC=C[C@@H](C)[C@H](OC)COC(=O)[C@H](COCc2ccccc2)NC(=O)CC=C[C@H]1C`, the composite z-score was -0.711 in the test with Albumin (Bos taurus); -0.0063 in test [2]; -0.112 in test [3]; -0.319 in test [4]; 0.107 in test [5]; -0.225 in test [6]. The composite z-score with Sam68 (KHDRBS1) was -0.136; in [7] it was 1.1; in test [8], -0.582; in test [9], -0.156; in test [10], -0.47; in test [11], -0.0624. Also, the composite z-score is -0.201 in test [12]; 0.59 in test [13]; 0.622 in [14]; 0.886 in the test with Lefty1; -0.915 in test [16]. For the same compound, in test [1], the composite Z-score was -0.14 (inactive). Besides, the z-score in test [15] is 0.952; in [17], -0.901 (inactive).
For `O=C1C[C@@](C(=O)NCCN2CCOCC2)(c2ccc([N+](=O)[O-])cc2)[C@@H](c2ccc(CO)cc2)N1C1CCCCC1`, the composite z-score with Albumin (Bos taurus) is -0.218; in test [2], 0.0597; in test [3], 0.188; in [4], 0.656; in test [5] it was 1.79; in test [6], 0.596. For the same compound, the composite z-score was 1.17 with Sam68 (KHDRBS1); 0.395 in test [7]; 1.06 in test [8]; 0.926 in [9]; 0.666 in [10]; -0.442 in test [11]. Besides, the composite z-score in test [12] was found to be 0.63; in [13], 1.16; in test [14], 1.22; with Lefty1 it was 0.0031; in [16], 0.43. Moreover, the composite Z-score in test [1] was -0.346 (inactive). Moreover, the figures for the z-score in test [15] and in test [17] were 1.11 and -0.83 (inactive), respectively.
As for `CCOC(=O)C1=CCC(c2cccc3ccccc23)N(S(=O)(=O)c2ccc(C)cc2)C1` (stereo not given), the composite z-score in the test with Albumin (Bos taurus) was 0.816; in test [2], 0.056; in test [3] it was -0.0731; in test [4], 0.401; in test [5], 1.41; in test [6], 0.117. Further, the composite z-score in the test with Sam68 (KHDRBS1) came out at 1.12; in test [7], 0.341; in [8] it was 1.08; in [9], 0.206; in [10], 1.17; in [11] it was 1.02. The composite z-score is 0.928 in test [12]; 0.825 in [13]; -0.509 in test [14]; 0.052 in the test with Lefty1; 0.697 in [16]. Besides, in [1], the composite Z-score was 0.494 (inactive). Also, the z-score in test [15] is 2.43; in [17] it was 1.72 (inactive).
